A selection: hits, their analogues and other compounds. The true share with any hit is near 5%.
USP7 inh – blocks human USP7 ubiquitin-rhodamine cleavage. 0.3% of 47,000 active. inhibition, % at 20 µM. AID 1645854. Q93009. purified USP7, Ub-rhodamine cleavage fluorescence
USP8 block – blocks human USP8 ubiquitin-rhodamine cleavage; P40818; AID 1645853; inhibition, % at 20 µM; purified USP8, Ub-rhodamine cleavage fluorescence, 30 min; 4.2% of 47,000 active
UCHL1 inh – human UCHL1 deubiquitinase inhibition. P09936. purified UCHL1, Ub-rhodamine cleavage fluorescence. inhibition, % at 20 µM. 0.2% of 47,000 active
USP10 block – blocks human USP10 ubiquitin-rhodamine cleavage. 1.1% of 47,000 active. Q14694. AID 1645856. inhibition, % at 20 µM. purified USP10, Ub-rhodamine fluorescence, 60 min
* marks the source's active call; other numbers are inactive results. Rule as the data show it: active = inhibition above about 30%; inactive = the rest.

For N#Cc1cccc(NC(=O)Nc2cccn(Cc3ccc(F)cc3)c2=O)c1 the results were USP7 inh -1, USP8 block 91*, UCHL1 inh 8 and USP10 block 20.
`CCOc1ccccc1N(C(=O)c1ccc2c(c1)OCCO2)C(C(=O)NC1CCCCC1)c1ccc(O)cc1` (centres undefined) gave USP7 inh 1, USP8 block -7, UCHL1 inh 1 and USP10 block 1.
Screening O=C(COc1ccccc1-c1nnc(-c2ccccc2)o1)NCCc1ccco1 returned USP7 inh 15, USP8 block 86*, UCHL1 inh 24 and USP10 block 19.
`COc1cccc(C(=O)Nc2nc(-c3ccc4c(c3)NC(=O)C(C)O4)c(C)s2)c1` (centres undefined) gave USP7 inh -6, USP8 block -8, UCHL1 inh 2 and USP10 block 1.
`O=C(Nc1ccccc1-c1nc2ccccc2[nH]1)c1ccc(Br)cc1` gave USP7 inh 2, USP8 block 11, UCHL1 inh -3 and USP10 block 4.
CN1[C@@H](CCC(=O)N2CCC(O)CC2)CNC(=O)[C@@H]2[C@H]1CCN2Cc1ccc(C(F)(F)F)cc1 was read as USP7 inh 0, USP8 block 32*, UCHL1 inh 10 and USP10 block 0.
Screening CC1(C)Oc2ccc(C#N)cc2[C@H](N2CCCC2=O)[C@H]1O returned USP7 inh -2, USP8 block 3, UCHL1 inh -2 and USP10 block 0.
COC(=O)c1cc(NC(=O)Nc2ccc(OC(F)(F)F)cc2)ccc1N1CCOCC1 was read as USP7 inh -2, USP8 block -3, UCHL1 inh 7 and USP10 block 3.
For COc1ccccc1OCCCn1c(CNC(=O)c2ccco2)nc2ccccc21 the results were USP7 inh -4, USP8 block 3, UCHL1 inh 0 and USP10 block 1.
For Fc1cccc(Cn2cc(-c3noc(-c4cccnc4)n3)nn2)c1 the results were USP7 inh -14, USP8 block 21, UCHL1 inh -1 and USP10 block 3.
Cc1ccn2cc(-c3ccc(NC(=O)C(C)Oc4ccccc4)cc3)nc2n1 (centres undefined) was read as USP7 inh 8, USP8 block 40*, UCHL1 inh 0 and USP10 block 13.
Cc1nc(-c2ccccc2F)sc1C(=O)NCc1ccc(S(N)(=O)=O)cc1 was read as USP7 inh -7, USP8 block -126, UCHL1 inh -4 and USP10 block 1.
Screening CCOC(=O)Cn1c(-c2ccc(Cl)cc2)ccc(C#N)c1=O returned USP7 inh 7, USP8 block 31*, UCHL1 inh 2 and USP10 block 6.
For CCOc1ccc(CNC(=O)Cn2cnc(S(=O)(=O)N3CCCC3)c2)cc1 the results were USP7 inh -2, USP8 block -1, UCHL1 inh -3 and USP10 block 0.
`COc1ccc(CCNC(=O)c2c(N)n(-c3cccc(F)c3)c3nc4ccccc4nc23)cc1` gave USP7 inh 1, USP8 block 36*, UCHL1 inh 7 and USP10 block -2.
For COc1cc2c(oc(=O)c3cc(C)cc(OC)c32)c2c([C@@H]3OC(C)[C@@H](O)[C@@](C)(O)C3O)ccc(O)c12 (some centres undefined) the results were USP7 inh -25, USP8 block 59*, UCHL1 inh 17 and USP10 block 4.
`COC(=O)c1ccc(CNC(=O)c2ccc(Oc3ccccc3)cc2)cc1` gave USP7 inh 2, USP8 block 34*, UCHL1 inh 3 and USP10 block 12.
`CCN1CCc2nc(NC(=O)COc3ccc4ccccc4c3)sc2C1` gave USP7 inh -6, USP8 block -31, UCHL1 inh -7 and USP10 block -17.
`COc1ccccc1NS(=O)(=O)c1cc(NC(=O)CC(=O)c2ccc([N+](=O)[O-])cc2)ccc1C` gave USP7 inh 14, USP8 block 68*, UCHL1 inh 9 and USP10 block 33*.
For O=C(Nc1cccc(F)c1)Nc1cccc(-c2nnc(-c3ccccc3)o2)c1 the results were USP7 inh 10, USP8 block 31*, UCHL1 inh 4 and USP10 block 32*.
Cc1cc(C)cc(NC(=O)Nc2ccccc2OCc2cc(=O)n3c(ncn3C(C)C)n2)c1 was read as USP7 inh 10, USP8 block 50*, UCHL1 inh -1 and USP10 block 40*.
For O=C(CC1C(=O)N(Cc2ccccc2)c2nc3ccccc3n21)NCCc1ccccc1 (centres undefined) the results were USP7 inh 3, USP8 block 17, UCHL1 inh 3 and USP10 block 9.

High-throughput results from PubChem.
